# Activity calls are given as the source filed them. The calls were made as follows: active = hit-call score of the fitted dose curve at least 0.9, where 1 is the maximum; inactive = score below 0.9.
# Read-out: Matrix Metallopeptidase 1 (MMP1), MMP1 (gene 4312)
# Assay: BSK_hDFCGF_MMP1: BioMAP Diversity Plus: hDFCGF Assay for Matrix Metallopeptidase 1 (MMP1) Biomarker Activity (AID 2283064)
# Details: primary human foreskin fibroblasts; actives raise or lower the signal
# Outline: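 MMP1 levels quantified by ELISA 24 h after dosing human dermal fibroblast cultures, with parallel SRB total-protein staining for overt cytotoxicity. Data fitted in both directions against DMSO baseline.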
Compound,outcome,AC50
CC(C)CCO,inactive,
CC(=O)OC[C@H]1O[C@@](COC(C)=O)(O[C@H]2O[C@H](COC(C)=O)[C@@H](OC(C)=O)[C@H](OC(C)=O)[C@H]2OC(C)=O)[C@@H](OC(C)=O)[C@@H]1OC(C)=O,inactive,
NC(=O)NO,inactive,
COc1ccc(/C=C/S(=O)(=O)NC(=O)c2ccc(C)cc2Cl)cc1,inactive,
Nc1ccc(Nc2ccccc2)cc1,inactive,
CN(C)c1ccc(Cc2ccc(N(C)C)cc2)cc1,,20 µM (active)
Cc1ccc(C)c(O)c1,inactive,

# Read-out: Plasminogen activator inhibitor-1 (PAI1), SERPINE1 (gene 5054)
# Assay: BSK_hDFCGF_PAI1: BioMAP Diversity Plus: hDFCGF Assay for Plasminogen activator inhibitor-1 (PAI1) Biomarker Activity (AID 2283066)
# Details: primary human foreskin fibroblasts; actives raise or lower the signal
# Outline: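 Fibroblasts from human foreskin were treated with test chemical. After 24 h, PAI-1 was measured by ELISA. Activity was fitted in both directions relative to DMSO.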
Compound,AC50,outcome
On1ccccc1=S,1.7 µM (active),
O=c1[nH]c2ccc(S(=O)CCN3CCC(Cc4ccc(F)cc4)CC3)cc2o1 (configuration not stated),,inactive
O=C(NS(=O)(=O)/C=C/c1ccccc1)c1ccc(F)cc1Cl,,inactive
COc1ccc(-n2nc(C(F)F)cc2-c2ccc(S(C)=O)cc2)cc1 (configuration not stated),,inactive
CCCN(C1CCN(C(=O)C2CCNCC2)CC1)[C@@H]1CCc2ccc(OC)cc2C1,,inactive
O=C1CCCCCN1,,inactive
Nc1cccc(N)c1,,inactive
Fc1ccccc1[C@@H](F)COC1CCC(Nc2ncnc3[nH]ncc23)CC1 (some centres not stated),,inactive
CCn1nc(Cc2ccccc2)cc1C1CCN(C[C@H]2C[C@H](N(C)[C@@H](C(=O)O)C(C)C)C[C@@H]2c2cccc(F)c2)CC1,,inactive
C=CC(=C)CCC=C(C)C,,inactive
CC(C)(O)c1coc(S(=O)(=O)NC(=O)Nc2c3c(cc4c2CCC4)CCC3)c1,,inactive
CC(=O)OCCC(C)C,,inactive
O=C1OC(=O)C2C3C=CC(C3)C12 (configuration not stated),,inactive
O=C(O)c1cccc(Oc2ccccc2)c1,,inactive
CCCCCCCCCCCCCCCO,,inactive
O=C(CCCCCCCCc1cccnc1)N1CCC(C=C(c2ccccc2)c2ccccc2)CC1,5.88 µM (active),
COC(=O)c1ccccc1O,,inactive
CCC(C)(C)C(=O)O[C@H]1C[C@@H](C)C=C2C=C[C@H](C)[C@H](CC[C@@H]3C[C@@H](O)CC(=O)O3)[C@H]21,23.4 µM (active),
O=c1n(CC2CO2)c(=O)n(CC2CO2)c(=O)n1CC1CO1 (configuration not stated),22 µM (active),
O=C(O)c1cccc(N(Cc2cccnc2)c2ccc(OC(F)F)c(OC(F)F)c2)c1,1.26 µM (active),
C1=CCCC=CCCC=CCC1,,inactive
O=C(O)c1cc(N=Nc2ccc(S(=O)(=O)Nc3ccccn3)cc2)ccc1O,,inactive
CCOc1cccc(-n2cc(C(=O)N3CCN(c4cc(C(=O)O)c5ccccc5c4)CC3)nc2-c2ccc(C)cc2)c1,6.1 µM (active),
CC(C)CCO,,inactive
CC(=O)OC[C@H]1O[C@@](COC(C)=O)(O[C@H]2O[C@H](COC(C)=O)[C@@H](OC(C)=O)[C@H](OC(C)=O)[C@H]2OC(C)=O)[C@@H](OC(C)=O)[C@@H]1OC(C)=O,,inactive
NC(=O)NO,,inactive
COc1ccc(/C=C/S(=O)(=O)NC(=O)c2ccc(C)cc2Cl)cc1,,inactive
Nc1ccc(Nc2ccccc2)cc1,,inactive
CN(C)c1ccc(Cc2ccc(N(C)C)cc2)cc1,,inactive
Cc1ccc(C)c(O)c1,,inactive

# — PubChem BioAssay (EPA / NIEHS)
